From PubChem
The full list was thinned out, with hits kept by preference.
ROMK mod = ROMK potassium channel modulators, primary screen, cell-based, thallium flux, MLSMR library; ATP-sensitive inward rectifier potassium channel 1 (Homo sapiens), P48048; Tet-inducible ROMK, thallium flux fluorescence; actives lie on both sides; B-score at 10 µM; 130,000 compounds, 2% hits;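 active = signal ratio slope over the read window, or its plate-corrected B-score, at least 3 SD from the plate mean, either direction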;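 note: B-score of the F/F0 ratio slope over 7 to 12 s after thallium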
Target sequence (P48048 whole entry, looked up): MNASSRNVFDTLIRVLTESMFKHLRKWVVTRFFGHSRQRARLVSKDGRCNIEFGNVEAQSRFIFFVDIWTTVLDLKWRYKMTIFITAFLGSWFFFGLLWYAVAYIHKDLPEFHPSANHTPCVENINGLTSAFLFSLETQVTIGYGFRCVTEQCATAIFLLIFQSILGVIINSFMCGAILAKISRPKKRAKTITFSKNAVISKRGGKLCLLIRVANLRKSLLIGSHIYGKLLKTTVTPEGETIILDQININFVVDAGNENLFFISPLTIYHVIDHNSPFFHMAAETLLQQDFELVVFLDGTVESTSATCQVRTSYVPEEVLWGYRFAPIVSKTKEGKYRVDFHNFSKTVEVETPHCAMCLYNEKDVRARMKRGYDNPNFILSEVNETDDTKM
Insulin prom up = insulin promoter activators in MIN6 cells, imaging, high-content screening, mouse beta cells; MIN6 insulin promoter-GFP reporter; hits give high values; z-score at 5 µM; 190,000 compounds, 0.3% hits; AID 1625, 2009;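 active = z-score above 3 at 5 µM with at least 500 cells counted in the well; inconclusive = wells under 500 cells, flagged as cytotoxic or low count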
INS promoter inh = inhibitors of insulin promoter-driven GFP, primary screen, imaging, TRM-6 cells (human fetal islet line), eGFP reporter, cell count; 130,000 compounds, 0.9% hits; reporter expression induced with tamoxifen; inhibition, % at 2 µM;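 active = inhibition above the mean plus 3 SD, with well images judged a real hit on visual review, cut at about 60% in these data, passing the limit was not always enough; inconclusive = inhibition over the cutoff but images rejected on review; inactive = inhibition not above the cutoff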
Tb hexokinase = Trypanosoma brucei hexokinase 1 inhibitors, primary screen, biochemical, G6PDH-coupled NADH absorbance, MLSCN library. hexokinase 1 [Trypanosoma brucei]. inhibition, % at 10 µM. 220,000 compounds, 0.11% hits. recombinant TbHK1, G6PDH-coupled NADH A340;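 active = inhibition of 50% or more in the single-dose primary screen; inactive = inhibition below 50%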
HSV augment = enhancers of HSV replication in host cells, fold increase, host cell viability. HSV replication augmentation in cells. maximum fold increase. 220,000 compounds, 0.005% hits. AID 1956, 2009; in the data active = maximum fold increase above about 1.5; inconclusive = no clear call, values can overlap the other calls; tested in PC3 cells
ROMK hit retest = ROMK channel modulator hit retest, confirmation, cell-based, thallium flux, duplicate, resupplied hits; AID 1917, 2009; 3,000 compounds, 54% hits; normalized thallium flux (F/F0 slope) at 10 µM; shares compounds with ROMK mod; fluorescence ratio; hits give low values;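 active = Flux at 10 µM at least 3 SD below or above vehicle control mean in one or both replicates; inconclusive = no clear call, values can overlap the other calls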
Of the large screens only hits and unclear results are named; the others gave an inactive call (follow-up assays come after a bar, where shown).

O=C(O)c1ccc(OCCn2ccnc2)cc1	none | ROMK hit retest inactive
CCOC(=O)C1=C(C)NC(C)=C(C(=O)OCC)C1c1cccs1	none (no result: ROMK mod, Insulin prom up)
CCOc1ccc(NC(=O)N[C@@H](CCSC)C(=O)OC)cc1	ROMK mod 2.4 | ROMK hit retest inconclusive
O=C(c1cccc(Cl)c1)N1CCC(=O)N(C(COCc2ccccc2)Cc2ccccc2)CC1 (stereo not given)	none
CCOC(=O)c1c(NC(=S)Nc2ccccc2)sc2c1CCN(CCc1ccccc1)C2	none (no result: ROMK mod, HSV augment) | ROMK hit retest 0.061
CC(=O)Nc1ccc(/C=N/NC(=O)c2cccc(S(=O)(=O)N3CCOCC3)c2)cc1	none (no result: INS promoter inh)
O=C(c1ccc([N+](=O)[O-])cc1)N1CCSC1c1ccc(Br)cc1 (stereo not given)	none (no result: ROMK mod)
COc1ccc(-c2[nH]n(-c3ccc([N+](=O)[O-])cc3)c(=O)c2C=NCCN2CCNCC2)cc1	ROMK mod -3 | ROMK hit retest 0.059
Cc1[nH]c2ccccc2c1C(=O)NS(=O)(=O)Nc1ccc(Cl)cc1	none
c1ccc(CCNc2ncnc3ccccc23)cc1	ROMK mod -3.7, Insulin prom up inconclusive (no result: INS promoter inh) | ROMK hit retest inactive
CC(C)CCNC(=O)C(c1ccc(O)cc1)N(Cc1cccs1)C(=O)C1COc2ccccc2O1 (stereo not given)	ROMK mod -2.83 | ROMK hit retest 0.0611
Clc1cccc(-c2cc3nc4c(c(N5CCOCC5)n3n2)CCCC4)c1	ROMK mod -3.91 | ROMK hit retest 0.0637
N#C/C(=C\c1cccc(O)c1)c1nc2ccccc2o1	none (no result: ROMK mod, INS promoter inh)
CC(=O)NN1C(=O)/C(=C\c2ccc(Br)o2)SC1=S	ROMK mod -4.1 | ROMK hit retest 0.055
O=c1[nH]sc2ccccc12	ROMK mod -4.5 | ROMK hit retest 0.0522
Cc1ccc(S(=O)(=O)N2CCC(=O)N(C(COCc3ccc(Cl)cc3)Cc3ccccc3)CC2)cc1 (stereo not given)	ROMK mod -4.4 (no result: Insulin prom up) | ROMK hit retest inconclusive
CCCc1ccc(O)c(N=Cc2cc(Br)cc(OCC)c2O)c1	none (no result: HSV augment) | ROMK hit retest inactive
Cc1nc2ccccc2n1CC(O)COc1ccccc1Cl (stereo not given)	INS promoter inh inconclusive | ROMK hit retest 0.0573
COc1ccc(/C=C/C(=O)c2cc(Br)ccc2O)cc1OC	none (no result: INS promoter inh)
O=C(c1ccc([N+](=O)[O-])cc1)N1CCSC1c1ccc(Cl)cc1 (stereo not given)	ROMK mod -3.35 (no result: Insulin prom up) | ROMK hit retest inconclusive
COc1ccc(O[C@H]2C=C[C@@H](c3ccccc3)O[C@@H]2CO/N=C(\C)CCN2CCc3nc(-c4ccccc4)c(-c4ccccc4)cc3C2)cc1	none (no result: HSV augment)
O=C(CSc1nncs1)NCCCc1ccccc1	none
O=c1[nH]c2c(c(=O)[nH]1)CCC2	none (no result: INS promoter inh)
CCOC(=O)/C=c1\s/c(=C\c2ccc3cc(OC)ccc3c2)c(=O)n1CC(=O)NCc1ccc2c(c1)OCO2	ROMK mod -6 | ROMK hit retest 0.046
COc1ccc(NC(=O)CN2CCC(C(N)=O)CC2)cc1	none
CC[C@H](C)/C=C/C1=CC2=C(Cl)C(=O)[C@@]3(C)OC(=O)C(C(=O)[C@H](C)[C@@H](C)O)=C3C2=CO1	none (no result: ROMK mod, Insulin prom up, INS promoter inh, Tb hexokinase)
Cc1cccc(NS(=O)(=O)c2cc(OCC(N)=O)c(C)cc2Cl)c1	none (no result: Insulin prom up)
Cn1nc(-c2ccc(Cl)cc2)c2cc(C(=O)NCCCN3CCCC3)sc21	none (no result: ROMK mod, INS promoter inh) | ROMK hit retest 0.059
CN1CCN(S(=O)(=O)c2ccc(Oc3ccc(F)c(Cl)c3)nc2)CC1	none
N#CCN1CCN(CC(=O)c2ccc(Br)cc2)CC1	none (no result: INS promoter inh)
COc1cccc(/C=N/NC(=O)c2oc3nc(-c4ccccc4)cc(-c4ccco4)c3c2N)c1	none (no result: Insulin prom up, INS promoter inh)
CCn1cc(C(=O)N2CCN(c3cccc(Cl)c3)CC2)c2cc(OC)c(OC)cc2c1=O	ROMK mod 1.3 | ROMK hit retest inactive
CCCN1C(=O)c2cc(C(=O)Nc3ccc(OC)cc3OC)ccc2C1Nc1ccc(OC)cc1OC (stereo not given)	ROMK mod -3.7 (no result: INS promoter inh) | ROMK hit retest inconclusive
CC(C)(C)c1cc(C(=O)NNc2cccc(Cl)c2)n(Cc2ccccc2)n1	none (no result: ROMK mod, INS promoter inh) | ROMK hit retest 0.057
COC(=O)N/N=C/c1ccc(OC(=O)c2ccco2)c(OC)c1	ROMK mod 4.6 (no result: INS promoter inh) | ROMK hit retest inactive
CC(C)/C=N/NC(=O)c1ccc(Cl)cc1	none
